Screening results deposited in PubChem BioAssay by National Center for Advancing Translational Sciences (NCATS).
HCV inh: blocks hepatitis C virus | Huh7.5.1 HCVcc-Cre infection, luciferase reporter, 44 h | Potency, µM (highest dose often 41.8 µM), actives largely listed as inhibitors | AID 651820 | 340,000 tested, 3.4% active; active = well fitted inhibition curve with a large enough effect; inconclusive = small, poorly fitted or top-dose-only effect, or another doubt; inactive = no such curve, though single readings can be large or run the other way
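Antiviral activity was scored by luciferase reporter output from cells infected with HCVcc-Cre (~0.5 moi) in presence of compound, 44 h infection period, cells seeded 1,000/well 4 h prior.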
LASV entry inh: Lassa virus entry inhibition; 300,000 tested, 1.2% active; Potency, µM (top dose mostly 37.9 µM), hits mostly inhibitors; Lassa virus pseudotype entry inhibition, cell reporter; AID 540256; calls by dose curve; tested in HEK293 cells; also: nearly all actives have a fitted effect of over 50% in size
VACV Venus inh: inhibitors of vaccinia virus (Venus reporter). Vaccinia virus Venus reporter expression, fluorescence. Potency, µM (top dose mostly 36.5 µM), most hits filed as inhibitors. 330,000 tested, 0.46% active. AID 720580; calls by dose curve; tested in A549 cells; also: nearly all actives have a fitted effect of over 30% in size
Vaccinia mCherry: inhibitors of vaccinia virus infection (mCherry reporter signal); Vaccinia virus mCherry reporter infection, fluorescence; Potency, µM (highest dose often 36.5 µM), actives largely listed as inhibitors; 310,000 tested, 0.63% active; AID 720579; calls by dose curve; tested in A549 cells; also: nearly all actives have a fitted effect of over 35% in size
Marburg entry inh: inhibitors of Marburg virus binding or cell entry; Marburg virus pseudotyped entry inhibition, cell reporter; Potency, µM (doses to about 37.8 µM), most hits filed as inhibitors; 300,000 tested, 1.8% active; calls by dose curve; tested in HEK293 cells
Each line names hits and unclear results; the compound was inactive in the other large screens; ! = a repeat was not active. Most compounds without a hit are left out; they make up all but 4.6% or so of the library.

N#CC1=C(N)N2C(=C(C#N)C1c1ccc(Br)cc1)Nc1ccccc12 (centres undefined)	HCV inh 6.3µM, LASV entry inh inconclusive, Marburg entry inh 9.2µM (no result: VACV Venus inh, Vaccinia mCherry)
CCOc1cccc2sc(N3CCN(C(=O)C(C)(C)C)CC3)nc12	LASV entry inh inconclusive (no result: HCV inh, Marburg entry inh)
O=S(=O)(c1ccc(Cl)c(NC(=S)N/N=C/c2c(F)cccc2F)c1)N1CCOCC1	Marburg entry inh inconclusive
O=C(NCCCN1CCOCC1)c1cnn(-c2ncc3c(n2)-c2ccccc2CC3)c1C1CC1	none (no result: HCV inh, LASV entry inh, Marburg entry inh)
Nc1nc(Cl)cc(N2CCC(c3cc(-c4ccc(Cl)cc4Cl)n[nH]3)CC2)n1	HCV inh 22µM, LASV entry inh inconclusive, Marburg entry inh inconclusive (no result: VACV Venus inh, Vaccinia mCherry)
CCCSc1nc2c(c(=O)[nH]c(=O)n2C)n1Cc1ccccc1	none (no result: LASV entry inh, VACV Venus inh, Vaccinia mCherry, Marburg entry inh)
Cc1ccc(C2CC2c2n[nH]c(=S)n2-c2ccc(C)cc2)cc1 (centres undefined)	HCV inh 25.1µM, LASV entry inh inconclusive (no result: VACV Venus inh, Vaccinia mCherry)
Cc1cc(NC(=O)CSc2ccc(-c3nc4cc(C)c(C)cc4[nH]3)cn2)no1	Marburg entry inh inconclusive (no result: VACV Venus inh, Vaccinia mCherry)
COc1ccc(OC)c(CNC(=O)CN2CC(C)Sc3ccccc32)c1 (centres undefined)	none (no result: HCV inh, Marburg entry inh)
CCCCn1c(N)c(N(CCC(C)C)C(=O)COC(=O)Cc2ccc(Cl)cc2)c(=O)[nH]c1=O	LASV entry inh inconclusive, Marburg entry inh 13µM
C/C(=N\NC(=S)Nc1c(C)cccc1C)c1cc2ccccc2o1	HCV inh inconclusive, LASV entry inh inconclusive, VACV Venus inh inconclusive, Vaccinia mCherry 7.1µM, Marburg entry inh inconclusive
CC(Oc1ccc(F)cc1)C(=O)Nc1cc(S(=O)(=O)N2CCCCC2)ccc1N1CCN(C)CC1 (centres undefined)	none (no result: LASV entry inh, VACV Venus inh, Vaccinia mCherry, Marburg entry inh)
CCOC(=O)C1NC2CCC(OCC)CC2C1CCCN1C(=O)C2=C(CCCC2)C1=O (centres undefined)	none (no result: HCV inh, LASV entry inh, VACV Venus inh, Vaccinia mCherry)
COc1ccc(C2CC(=O)Oc3cc(OC)ccc32)cc1 (centres undefined)	HCV inh inconclusive (no result: LASV entry inh, Marburg entry inh)
O=C(CN1C(=O)/C(=C/c2ccc(C(F)(F)F)cc2)Sc2ccccc21)NCCCN1CCOCC1	HCV inh 11µM (no result: LASV entry inh, VACV Venus inh, Vaccinia mCherry, Marburg entry inh)
C[C@H]1CN([C@@H](C)CO)C(=O)Cc2cc(NC(=O)CCC(F)(F)F)ccc2O[C@H]1CN(C)Cc1ccc(C(F)(F)F)cc1	VACV Venus inh inconclusive (no result: LASV entry inh, Marburg entry inh)
CSc1ccc(CCNC(=O)CCn2c(=O)c3cccn3c3ccc(F)cc32)cc1	none (no result: HCV inh, Marburg entry inh)
Oc1[nH]c2ccccc2c1N=NC(=S)NCC1CCCO1 (centres undefined)	HCV inh inconclusive, LASV entry inh inconclusive
O=C(C1CCN(S(=O)(=O)c2cccc3nsnc23)CC1)N1CC=C(c2ccccc2)CC1	HCV inh inconclusive, LASV entry inh inconclusive, Marburg entry inh inconclusive
COc1ccc(Cc2nc3ccc(C(=O)NCc4cc(Br)ccc4OC)cc3o2)cc1	none (no result: HCV inh, Marburg entry inh)
COCCN(C(=O)COC(=O)/C=C/c1ccc(SC)cc1)c1c(N)n(Cc2ccccc2)c(=O)[nH]c1=O	none
c1ccc2[nH]c(CSc3nnc(-c4ccncc4)o3)nc2c1	HCV inh inconclusive, VACV Venus inh inconclusive (no result: Vaccinia mCherry)
CC(=O)N1CCN(c2ccccc2NC(=O)COc2cc(C)ccc2C(C)C)CC1	HCV inh inconclusive, LASV entry inh inconclusive, Marburg entry inh inconclusive (no result: Vaccinia mCherry)
O=S(=O)(c1ccc(Cl)c(NC(=S)N/N=C/c2ccc(O)cc2)c1)N1CCOCC1	HCV inh inconclusive, LASV entry inh 11.6µM, VACV Venus inh inconclusive, Vaccinia mCherry inconclusive, Marburg entry inh inconclusive
CCC(=O)NC(c1cccc([N+](=O)[O-])c1)c1c(OC(C)=O)ccc2ccccc12 (centres undefined)	LASV entry inh inconclusive, Marburg entry inh inconclusive (no result: Vaccinia mCherry)
COc1ccc(/C=C/C(=O)Nc2cccc(S(=O)(=O)N3CCOCC3)c2)cc1OC	HCV inh inconclusive, LASV entry inh inconclusive, Marburg entry inh inconclusive
O=C(Nc1ccc(Cl)c(C(F)(F)F)c1)C1CCCN(S(=O)(=O)c2cccc3cccnc23)C1 (centres undefined)	LASV entry inh 5.6µM, VACV Venus inh inconclusive (no result: HCV inh, Marburg entry inh)
Cc1ccc(CS(=O)(=O)CCC(=O)NCCc2ccccc2)cc1	HCV inh 5.62µM, LASV entry inh inconclusive
Cn1c(-c2ccccc2)c(C(=O)CCl)c2ccccc21	HCV inh 5.6µM, Marburg entry inh inconclusive
O=C(O)c1ccc(-n2cccc2/C=N/NC(=O)c2cc3cc(Br)ccc3o2)cc1	none (no result: HCV inh, LASV entry inh, VACV Venus inh, Vaccinia mCherry)
CCOC(=O)CN1C(=O)NC(c2cccc(F)c2)C(C(C)=O)=C1C (centres undefined)	none (no result: HCV inh, LASV entry inh, VACV Venus inh, Vaccinia mCherry)
COc1cc(OC)cc(C(=O)N2CC(=O)Nc3ccc(Cl)cc3C2c2ccccc2)c1 (centres undefined)	none (no result: HCV inh)
CCCCn1c(CN2CCN(c3cccc(Cl)c3)CC2)nc2c1c(=O)[nH]c(=O)n2C	HCV inh inconclusive, LASV entry inh inconclusive, Marburg entry inh 1.3µM
COc1cc(/C=C/c2ccc3cccc(OC)c3n2)c(OC(C)=O)c([N+](=O)[O-])c1	HCV inh 8.9µM, LASV entry inh inconclusive, Marburg entry inh inconclusive (no result: VACV Venus inh, Vaccinia mCherry)
CCOC(=O)c1ccc(N2C(=O)c3n[nH]c(-c4ccco4)c3C2c2cccc([N+](=O)[O-])c2)cc1 (centres undefined)	HCV inh 11µM, LASV entry inh inconclusive, VACV Venus inh inconclusive, Vaccinia mCherry inconclusive, Marburg entry inh 5µM
CCCC(=O)NC(c1cccc([N+](=O)[O-])c1)c1ccc2cccnc2c1O (centres undefined)	VACV Venus inh inconclusive, Vaccinia mCherry 3.98µM (no result: HCV inh, LASV entry inh, Marburg entry inh)
O=C(Nc1ccn(Cc2c(F)c(F)cc(F)c2F)n1)c1ccc(COc2ccccc2Cl)cc1	HCV inh 12.6µM, LASV entry inh inconclusive, VACV Venus inh inconclusive, Marburg entry inh inconclusive
COc1ccc(-n2c(C)cc(C(=O)COC(=O)c3ccc(O)cc3O)c2C)cc1	HCV inh 10µM (no result: LASV entry inh, VACV Venus inh, Vaccinia mCherry, Marburg entry inh)
COc1ccc(N2CCN(/C(=N\S(=O)(=O)c3ccc(C)cc3)Nc3nc(C)cc(C)n3)CC2)cc1	LASV entry inh 8.2µM (no result: VACV Venus inh, Vaccinia mCherry)
Oc1[nH]c2ccc(Br)cc2c1N=NC(=S)NCC1CCCO1 (centres undefined)	HCV inh 11.2µM, LASV entry inh inconclusive
Cc1ccc(S(=O)(=O)c2nc(Nc3ccccc3)sc2Cl)cc1	HCV inh 11µM, Marburg entry inh inconclusive (no result: VACV Venus inh, Vaccinia mCherry)
CCNC(=S)NC1CC2CCC(C1)N2Cc1ccccc1 (centres undefined)	Marburg entry inh 0.92µM
COc1ccc2c(c1)[C@@H]1[C@H](CO2)[C@H](c2ccccc2)[C@]2(C)C(=O)Nc3ccc(C)cc3C(=O)N12	none (no result: LASV entry inh, Marburg entry inh)
Cc1cc2nc(-c3ccc(SCc4ccccc4C#N)nc3)[nH]c2cc1C	HCV inh inconclusive, LASV entry inh inconclusive, Marburg entry inh inconclusive
Cc1cc(=O)c(C(=O)N(C)CCc2ccccn2)c2n1-c1ccccc1SC(c1ccsc1)C2 (centres undefined)	none (no result: HCV inh, LASV entry inh, Marburg entry inh)
Oc1cc(O)c(/C=C/c2ccnc3ccccc23)c(O)c1	none (no result: HCV inh, LASV entry inh, Marburg entry inh)
Cc1cc(NCc2ccccn2)n2nc(C)c(-c3ccccc3)c2n1	HCV inh 1.58µM, LASV entry inh inconclusive, VACV Venus inh inconclusive, Vaccinia mCherry 5.62µM, Marburg entry inh 10µM
O=C1c2c(O)cc(O)cc2O[C@H](c2ccc(O)c(O)c2)[C@H]1O	HCV inh 0.562µM (no result: LASV entry inh, Marburg entry inh)
CC(C)(C)C(=O)/C=c1\[nH]c(=O)/c(=C\c2ccc(F)cc2)s1	VACV Venus inh 11µM (no result: Vaccinia mCherry)
